{"source": "the supplement of paper PMC8728848", "binders": {"B1": {"name": "CTLY 1 (Homo sapiens), Q6ZS10 (protein)", "chain": "AITCPEGWLPFEGKCYYFSPSTKSWDEARMFCQENYSHLVIINSFAEHNFVAKAHGSPRVYWLGLNDRAQEGDWRWLDGSPVTLSFWEPEEPNNIHDEDCATMNKGGTWNDLSCYKTTYWICERKGLNDIFEAQKIEWHE"}}, "experiment_in_all_cases": "glycan array binding signal (z-score within array); higher = stronger binding", "conditions_in_all_cases": "glycan notation: IUPAC condensed, linker removed", "key": {"[1]": {"target": "Fuc(a1-2)Gal(b1-3)GalNAc(a1-3)[Fuc(a1-2)]Gal(b1-4)GlcNAc", "method_in_brief": "(§1)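 The binding signal is a Z-score computed within each array and averaged over linkers. Arrays of the same protein sequence at different concentrations or buffers were also averaged together. Data originate from 3228 arrays in the Consortium for Functional Glycomics database, kept only where the protein sequence was available.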"}, "[2]": {"target": "Fuc(a1-2)Gal(b1-3)GlcNAc(b1-3)Gal(b1-4)Glc", "method_in_brief": "as §1"}, "[3]": {"target": "Fuc(a1-2)Gal(b1-3)GlcNAc(b1-3)[Fuc(a1-3)[Gal(b1-4)]GlcNAc(b1-6)]Gal(b1-4)Glc", "method_in_brief": "as §1"}, "[4]": {"target": "Fuc(a1-2)Gal(b1-4)[Fuc(a1-3)]GlcNAc(b1-3)Gal(b1-4)[Fuc(a1-3)]GlcNAc(b1-3)Gal(b1-4)[Fuc(a1-3)]GlcNAc", "method_in_brief": "as §1"}, "[5]": {"target": "Fuc(a1-2)[Gal(a1-3)]Gal(b1-4)GlcNAc(b1-2)Man(a1-3)[Fuc(a1-2)[Gal(a1-3)]Gal(b1-4)GlcNAc(b1-2)Man(a1-6)]Man(b1-4)GlcNAc(b1-4)GlcNAc", "method_in_brief": "as §1"}, "[6]": {"target": "Fuc(a1-2)[Gal(a1-3)]Gal(b1-4)[Fuc(a1-3)]GlcNAc", "method_in_brief": "as §1"}, "[7]": {"target": "Fuc(a1-2)[GalNAc(a1-3)]Gal(b1-4)[Fuc(a1-3)]GlcNAc", "method_in_brief": "as §1"}, "[8]": {"target": "Fuc(a1-3)[Gal(b1-4)]GlcNAc(b1-4)Gal(b1-4)[Fuc(a1-3)]GlcNAc", "method_in_brief": "as §1"}, "[9]": {"target": "Fuc(a1-3)[Gal(b1-4)]GlcNAc(b1-6)[Gal(b1-3)GlcNAc(b1-3)]Gal(b1-4)Glc", "method_in_brief": "as §1"}, "[10]": {"target": "Fuc(a1-3)[GalNAc(b1-4)]GlcNAc", "method_in_brief": "as §1"}, "Fuc(a1-4)GlcNAc": {"target": "Fuc(a1-4)GlcNAc", "method_in_brief": "as §1"}, "Gal(b1-4)Glc6S": {"target": "Gal(b1-4)Glc6S", "method_in_brief": "as §1"}, "[11]": {"target": "Gal(b1-4)GlcNAc(b1-2)Man(a1-3)[Gal(b1-4)GlcNAc(b1-2)Man(a1-6)]Man(b1-4)GlcNAc(b1-4)GlcNAc", "method_in_brief": "as §1"}, "[12]": {"target": "Gal(b1-4)GlcNAc(b1-2)Man(a1-6)Man(b1-4)GlcNAc(b1-4)GlcNAc", "method_in_brief": "as §1"}, "[13]": {"target": "Gal(b1-4)GlcNAc(b1-3)[Gal(b1-4)GlcNAc(b1-6)]GalNAc", "method_in_brief": "as §1"}, "[14]": {"target": "Gal(b1-4)GlcNAc(b1-6)GalNAc", "method_in_brief": "as §1"}, "[15]": {"target": "Gal3S(b1-3)[Fuc(a1-4)]GlcNAc", "method_in_brief": "as §1"}, "[16]": {"target": "GalNAc(b1-3)Gal(a1-4)Gal(b1-4)GlcNAc", "method_in_brief": "as §1"}, "Glc(b1-4)Glc": {"target": "Glc(b1-4)Glc", "method_in_brief": "as §1"}, "[17]": {"target": "GlcNAc(b1-3)Gal(b1-4)GlcNAc", "method_in_brief": "as §1"}, "[18]": {"target": "GlcNAc(b1-3)[GlcNAc(b1-6)]GalNAc", "method_in_brief": "as §1"}, "[19]": {"target": "GlcNAc(b1-4)Gal(b1-4)GlcNAc", "method_in_brief": "as §1"}, "[20]": {"target": "GlcNAc(b1-4)[GlcNAc(b1-6)]GalNAc", "method_in_brief": "as §1"}, "Kdn(a2-6)Gal(b1-4)GlcNAc": {"target": "Kdn(a2-6)Gal(b1-4)GlcNAc", "method_in_brief": "as §1"}, "[21]": {"target": "Man(a1-2)Man(a1-2)Man(a1-3)Man", "method_in_brief": "as §1"}, "[22]": {"target": "Man(a1-2)Man(a1-2)Man(a1-6)[Man(a1-3)]Man", "method_in_brief": "as §1"}, "Man(a1-2)Man(a1-3)Man": {"target": "Man(a1-2)Man(a1-3)Man", "method_in_brief": "as §1"}, "[23]": {"target": "Man(a1-2)Man(a1-3)[Man(a1-2)Man(a1-6)]Man", "method_in_brief": "as §1"}, "[24]": {"target": "Man(a1-2)Man(a1-3)[Man(a1-2)Man(a1-6)]Man(a1-6)[Man(a1-2)Man(a1-2)Man(a1-3)]Man", "method_in_brief": "as §1"}, "[25]": {"target": "Man(a1-2)Man(a1-6)[Man(a1-3)]Man(a1-6)[Man(a1-2)Man(a1-2)Man(a1-3)]Man", "method_in_brief": "as §1"}, "[26]": {"target": "Man(a1-2)Man(a1-6)[Man(a1-3)]Man(a1-6)[Man(a1-2)Man(a1-2)Man(a1-3)]Man(b1-4)GlcNAc(b1-4)GlcNAc", "method_in_brief": "as §1"}, "Man(a1-6)Man": {"target": "Man(a1-6)Man", "method_in_brief": "as §1"}, "Man(b1-4)GlcNAc": {"target": "Man(b1-4)GlcNAc", "method_in_brief": "as §1"}, "Neu5Ac(a2-3)Gal": {"target": "Neu5Ac(a2-3)Gal", "method_in_brief": "as §1"}, "[27]": {"target": "Neu5Ac(a2-3)Gal(b1-3)GalNAc(b1-4)[Neu5Ac(a2-3)]Gal(b1-4)Glc", "method_in_brief": "as §1"}, "[28]": {"target": "Neu5Ac(a2-3)Gal(b1-3)GlcNAc(b1-3)Gal(b1-4)GlcNAc", "method_in_brief": "as §1"}, "[29]": {"target": "Neu5Ac(a2-3)Gal(b1-3)GlcNAc(b1-3)GalNAc", "method_in_brief": "as §1"}, "[30]": {"target": "Neu5Ac(a2-3)Gal(b1-4)GlcNAc(b1-3)Gal(b1-4)[Fuc(a1-3)]GlcNAc", "method_in_brief": "as §1"}, "[31]": {"target": "Neu5Ac(a2-3)Gal(b1-4)[Fuc(a1-3)]GlcNAc(b1-3)Gal(b1-4)[Fuc(a1-3)]GlcNAc(b1-3)Gal(b1-4)[Fuc(a1-3)]GlcNAc", "method_in_brief": "as §1"}, "Neu5Ac(a2-6)Gal": {"target": "Neu5Ac(a2-6)Gal", "method_in_brief": "as §1"}, "[32]": {"target": "Neu5Ac(a2-6)Gal(b1-4)GlcNAc(b1-3)GalNAc", "method_in_brief": "as §1"}, "Neu5Ac(a2-6)GalNAc": {"target": "Neu5Ac(a2-6)GalNAc", "method_in_brief": "as §1"}, "[33]": {"target": "Neu5Ac(a2-8)Neu5Ac(a2-3)Gal(b1-4)Glc", "method_in_brief": "as §1"}}, "note": "The entries come from a sample that favours the strongest signals as a whole."}
{"binder": "B1", "values": [{"measurement": "glycan array binding signal (z-score)", "setting": "[1]", "value": -0.207}, {"measurement": "glycan array binding signal (z-score)", "setting": "[2]", "value": -0.241}, {"measurement": "glycan array binding signal (z-score)", "setting": "[3]", "value": -0.239}, {"measurement": "glycan array binding signal (z-score)", "setting": "[4]", "value": 4.81}, {"measurement": "glycan array binding signal (z-score)", "setting": "[5]", "value": -0.174}, {"measurement": "glycan array binding signal (z-score)", "setting": "[6]", "value": -0.207}, {"measurement": "glycan array binding signal (z-score)", "setting": "[7]", "value": 5.5}, {"measurement": "glycan array binding signal (z-score)", "setting": "[8]", "value": 0.526}, {"measurement": "glycan array binding signal (z-score)", "setting": "[9]", "value": -0.219}, {"measurement": "glycan array binding signal (z-score)", "setting": "[10]", "value": -0.188}, {"measurement": "glycan array binding signal (z-score)", "setting": "Fuc(a1-4)GlcNAc", "value": -0.24}, {"measurement": "glycan array binding signal (z-score)", "setting": "Gal(b1-4)Glc6S", "value": -0.248}, {"measurement": "glycan array binding signal (z-score)", "setting": "[11]", "value": -0.242}, {"measurement": "glycan array binding signal (z-score)", "setting": "[12]", "value": -0.226}, {"measurement": "glycan array binding signal (z-score)", "setting": "[13]", "value": -0.246}, {"measurement": "glycan array binding signal (z-score)", "setting": "[14]", "value": -0.23}, {"measurement": "glycan array binding signal (z-score)", "setting": "[15]", "value": 1.29}, {"measurement": "glycan array binding signal (z-score)", "setting": "[16]", "value": -0.243}, {"measurement": "glycan array binding signal (z-score)", "setting": "Glc(b1-4)Glc", "value": -0.243}, {"measurement": "glycan array binding signal (z-score)", "setting": "[17]", "value": -0.237}, {"measurement": "glycan array binding signal (z-score)", "setting": "[18]", "value": -0.066}, {"measurement": "glycan array binding signal (z-score)", "setting": "[19]", "value": -0.212}, {"measurement": "glycan array binding signal (z-score)", "setting": "[20]", "value": 0.086}, {"measurement": "glycan array binding signal (z-score)", "setting": "Kdn(a2-6)Gal(b1-4)GlcNAc", "value": -0.232}, {"measurement": "glycan array binding signal (z-score)", "setting": "[21]", "value": 6.07}, {"measurement": "glycan array binding signal (z-score)", "setting": "[22]", "value": 10.1}, {"measurement": "glycan array binding signal (z-score)", "setting": "Man(a1-2)Man(a1-3)Man", "value": 1.1}, {"measurement": "glycan array binding signal (z-score)", "setting": "[23]", "value": 4.5}, {"measurement": "glycan array binding signal (z-score)", "setting": "[24]", "value": 8.68}, {"measurement": "glycan array binding signal (z-score)", "setting": "[25]", "value": 4.81}, {"measurement": "glycan array binding signal (z-score)", "setting": "[26]", "value": 0.475}, {"measurement": "glycan array binding signal (z-score)", "setting": "Man(a1-6)Man", "value": -0.228}, {"measurement": "glycan array binding signal (z-score)", "setting": "Man(b1-4)GlcNAc", "value": -0.239}, {"measurement": "glycan array binding signal (z-score)", "setting": "Neu5Ac(a2-3)Gal", "value": -0.238}, {"measurement": "glycan array binding signal (z-score)", "setting": "[27]", "value": -0.231}, {"measurement": "glycan array binding signal (z-score)", "setting": "[28]", "value": -0.235}, {"measurement": "glycan array binding signal (z-score)", "setting": "[29]", "value": -0.237}, {"measurement": "glycan array binding signal (z-score)", "setting": "[30]", "value": -0.238}, {"measurement": "glycan array binding signal (z-score)", "setting": "[31]", "value": 1.04}, {"measurement": "glycan array binding signal (z-score)", "setting": "Neu5Ac(a2-6)Gal", "value": -0.253}, {"measurement": "glycan array binding signal (z-score)", "setting": "[32]", "value": -0.235}, {"measurement": "glycan array binding signal (z-score)", "setting": "Neu5Ac(a2-6)GalNAc", "value": -0.248}, {"measurement": "glycan array binding signal (z-score)", "setting": "[33]", "value": -0.252}]}
